PubChem BioAssay AID1117361 (Southern Research Institute, 2015)
Hit rate of the full screen: of about 3,600 compounds, about 900 (25%) were called active. How the calls were made is not given here. These entries were drawn from the full list. Measured potencies and affinities stand elsewhere.

These compounds were tested against Protein Tat (Human immunodeficiency virus type 1 group M subtype B (isolate HXB2)) (UniProt P04608) (assay: HIV-1 Tat–TAR interaction blockers – biochemical, fluorescence polarization, FAM-labeled TAR RNA, counter-screen for Vif-APOBEC3G degradation inhibitor project, dose response (AID 1117361)). Details: Tat-TAR RNA binding; series mostly up to 100 µM; inhibition: at the top concentration.

Compound	inhibition	outcome
Cc1cccc(N2CCN(CC(=O)Nc3nccs3)CC2)c1C	3.38% (inactive)	
COC(=O)CSc1nnc(CNC(=O)c2ccccc2OC)n1-c1ccc(OC)cc1	2.73% (inactive)	
CS(=O)(=O)N1CCCC(C(=O)NCCCN2CCC(Cc3ccccc3)CC2)C1 (stereo unspecified)	3.41% (inactive)	
O=C1C2C3CC(C(Br)C3Br)C2C(=O)N1c1ccccn1 (stereo unspecified)	1.35% (inactive)	
CCOc1ccc2nc(N3CCCC(C(=O)NCCCN4CCOCC4)C3)sc2c1 (stereo unspecified)		inactive
COc1cc(OC)c2ccc(=O)oc2c1C(CCN1CCCC(C)C1)c1ccc2c(c1)OCO2 (stereo unspecified)	0.82% (inactive)	
O=C1C(Cc2ccccc2)SC(=Nc2ccccc2)N1c1ccccc1 (stereo unspecified)	0.68% (inactive)	
COc1ccc2[nH]c(C(=O)O)c(CCN3C(=O)c4cccc([N+](=O)[O-])c4C3=O)c2c1		inactive
COc1ccc2nc(NNC(=O)c3cc(=O)c4ccccc4o3)sc2c1	19% (inactive)	
Cc1ccc2cc3c(NC(=O)c4cccnc4)nn(C)c3nc2c1	18.2% (inactive)	
O=C1C2CCCN2C(c2ccccc2)N1c1nccs1 (stereo unspecified)	17.1% (inactive)	
O=C1NN(c2cccc(Br)c2)C(=O)/C1=C\c1ccccc1		inactive
CCCCc1cc(=O)oc2cc(OCC(=O)N(CC)CC)c(Cl)cc12		inactive
Cc1ccccc1C(=O)NCC(=O)OC(C)C(=O)NC(C)CCc1ccccc1 (stereo unspecified)	5.77% (inactive)	
O=C(Nc1cccc(OC(F)(F)F)c1)c1ccc(Br)o1	20.9% (inactive)	
CC(C)(C)n1nc2c(c1NC(=O)c1ccc(Br)o1)CS(=O)C2 (stereo unspecified)	9.55% (inactive)	
Cc1cc(C)c2nc(SCC(=O)NCCN3C(=O)CSC3=O)cc(C)c2c1		inactive
CCN(CC)CCNC(=O)Cc1c(C(=O)O)n(C)c2ccccc12	10.8% (inactive)	
COc1ccc(NC(=O)CN2CCC(C(N)=O)CC2)cc1	0.68% (inactive)	
O=c1cc(CO)oc(C(Nc2ccccn2)c2ccc(F)cc2)c1O (stereo unspecified)	16.2% (inactive)	
OCCNc1ccc(Cl)cc1	6.08% (inactive)	
O=C(c1ccco1)N1CCN=C1SCc1cccc(Cl)c1	6.08% (inactive)	
O=C(c1ccco1)N1CCN(C(=O)c2cn(-c3ccccc3)nc2-c2ccccc2)CC1	6.6% (inactive)	
CC(C)(C)c1cc(C(C)(C)C)cc(S(=O)(=O)CCc2ccccn2)c1	3.41% (inactive)	

Compound	inhibition	outcome
C#CC(=O)N(c1cc(OC)ccc1OC)C(C(=O)NC1CCCC1)c1cccs1 (stereo unspecified)	5.41% (inactive)	
COc1ccccc1-c1c(C)[nH]n2c(=O)c(Cc3ccccc3)c(C)nc12		inactive
CCOC(=O)Nc1nnc(-c2ccccc2OC)s1	2.73% (inactive)	
O=C(O)Cn1c(SC2CCCCC2)nc2ccccc21	0.68% (inactive)	
Cc1nn(Cc2ccc(Cl)cc2)c(C)c1NC(=O)c1cc(-c2ccc3c(c2)OCO3)on1		inactive
Cc1cc(C)cc(NC(=O)CN2CCC(NC(=O)Cc3ccccc3)CC2)c1		inactive
CC(C)c1ccc(-c2nc(N3CCCC3)nc3n[nH]c(N)c23)cc1	3.38% (inactive)	
N#Cc1ccc(N2CCN(C(=O)c3cccc(F)c3)CC2)c(F)c1	5.41% (inactive)	
CC(C)Oc1ccc2ccccc2c1C=O	21.6% (inactive)	
Cc1cc(C)n2nc(SC(C)C(=O)N3CCCC3)nc2n1 (stereo unspecified)		inactive
COc1ccc(CCNCc2ccc(OCc3ccccc3)cc2)cc1	0.33% (inactive)	
Cc1nc(OCc2ccccc2)c2ccccc2n1	5.41% (inactive)	
Oc1ccc(/C=N/N=C/c2ccc(O)c(O)c2)cc1O		inactive
O=c1cc(CSc2ccccn2)c2ccccc2[nH]1	6.08% (inactive)	
Cc1ccnc(N2CCCC(C(=O)Nc3cc(F)ccc3C)C2)n1 (stereo unspecified)	3.67% (inactive)	
Cn1c(=O)c2c(ncn2CCCNC2=CC(C)(C)CC(=O)C2)n(C)c1=O	0.68% (inactive)	
N=C1C(c2nc3ccccc3c(=O)[nH]2)=C(O)CN1c1ccccc1	5.41% (inactive)	
O=C(Nc1ccc2c(c1)OCCO2)C1CCC1	4.73% (inactive)	
C/C(=N\OCC(=O)Nc1ccc2c(c1)OCCO2)c1ccc2c(c1)OCCO2	3.41% (inactive)	
COc1ccc(-c2cc(C(=O)NCCCn3ccnc3)no2)cc1OC	2.7% (inactive)	
O=C(CSc1nnc(CCCO)n1-c1ccccc1)NCCc1ccccc1		inactive
CCc1ccc(N(C2C=CS(=O)(=O)C2)S(=O)(=O)c2ccc(C)cc2)cc1 (stereo unspecified)		inactive
O=C(c1cnn2c(C(F)F)cc(C3CC3)nc12)N1CCc2ccccc2C1	3.41% (inactive)	
Cc1cc(F)ccc1S(=O)(=O)Nc1ccccc1C(=O)Nc1ccc2[nH]c(=O)[nH]c2c1	0.68% (inactive)	

Compound	inhibition	outcome
Cc1ccccc1OCC(=O)NN1Cc2ccccc2C1=N	0.68% (inactive)	
CN(C)CCNC(=O)C(=O)c1c(-c2ccccc2)cc2ccccn12	3.3% (inactive)	
CCN1C(=O)c2ccccc2S(=O)c2ccc(C(=O)NC3CC3)cc21 (stereo unspecified)	6.08% (inactive)	
CCCCC(=O)NCCNC(=O)c1cc(OCC(F)(F)F)ccc1OCC(F)(F)F	2.73% (inactive)	
CC(C)NC(=O)c1cc(-c2ccco2)nn1-c1ccc(Cl)cc1	21.7% (inactive)	
COc1ccccc1NC(=O)N1CCCC1C(=O)NC1CCCCC1 (stereo unspecified)		inactive
Cc1[nH]c(=O)nc(NN=Cc2ccc(Cl)cc2)c1C(=O)Nc1ccc(Cl)cc1		inactive
CN1C(=O)CSc2ccc(NC(=O)NCc3cccnc3)cc21		inactive
O=C(Nc1nc2ccc(Cl)cc2s1)C1CCCO1 (stereo unspecified)	6.08% (inactive)	
Nc1c2c(nc3ccccc13)CCC2	4.09% (inactive)	
COc1cc(NC(=O)c2cccs2)c(OC)cc1NC(=O)CCn1nnc2ccccc21		inactive
O=C(CS(=O)(=O)c1cn(Cc2ccc(F)cc2)c2ccccc12)N1CCCCC1		inactive
O=C(N/N=C/c1ccc(OC(=O)c2cccs2)cc1)c1cccc(F)c1	2.7% (inactive)	
O=C(Nc1ccccc1-c1nnn(CC(=O)N2CCc3ccccc3C2)n1)C1CCC1	8.78% (inactive)	
CNc1nc(Sc2cccc(C(F)(F)F)c2)cc(C(F)(F)F)n1	2.7% (inactive)	
CC(=O)n1nc(-c2ccc(Cl)cc2)nc1NCc1ccco1	2.05% (inactive)	
O=C1CSC(c2nn(-c3ccccc3)cc2-c2cc3ccccc3oc2=O)N1Cc1ccco1 (stereo unspecified)	26.4% (inactive)	
O=C(CCN1C(=O)c2ccccc2C1=O)NCc1ccco1	2.34% (inactive)	
CCOC(=O)c1c(NC(=O)CCN2CCOCC2)sc(C)c1-c1ccccc1		inactive
CC(=O)N1CCCc2cc(S(=O)(=O)N(C)CCC#N)ccc21	2.7% (inactive)	
CCc1c(C)[nH]c(=S)c(C#N)c1C	7.5% (inactive)	
O=C(NCc1ccc(F)cc1)C1CCCN1C(=O)NCc1ccccc1 (stereo unspecified)		inactive
CCCC(c1nnnn1CC(=O)OCC)N(Cc1cc2c(C)cc(C)cc2[nH]c1=O)C1CCCC1 (stereo unspecified)	16.4% (inactive)	
